# Reference: the supplement of paper PMC6555819
# Legend:
# Assay in all cases: PBM binding z-score (relative to random genomic background probes); higher = stronger binding; sequences stand for … in GC…GCGATTGACAGCGTAGAATGAAGG
# [1] = test system: FXR:RXRa (NR concentration 270 nM, RXRa partner concentration 90 nM)
# Procedure, shortened: (§1)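 Regression normalization was applied to scanned fluorescence from custom Agilent 4×180K protein-binding microarrays. Before scanning, arrays were incubated 1 h with ligand-free nuclear receptor dimers, and binding was detected with antibodies against each partner (one per run). Binding z-scores use the random background probes as reference.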
# [2] = test system: LXRa:RXRa (NR concentration 270 nM, RXRa partner concentration 90 nM)
# Procedure, shortened: as §1
# [3] = test system: LXRa homodimer (NR concentration 270 nM)
# Procedure, shortened: as §1
# [4] = test system: LXRb:RXRa (NR concentration 270 nM, RXRa partner concentration 90 nM)
# Procedure, shortened: as §1
# [5] = test system: LXRb homodimer (NR concentration 270 nM)
# Procedure, shortened: as §1
# [6] = test system: PPARa:RXRa (NR concentration 270 nM, RXRa partner concentration 90 nM)
# Procedure, shortened: as §1
# [7] = test system: PPARg:RXRa (NR concentration 180 nM, RXRa partner concentration 90 nM)
# Procedure, shortened: as §1
# [8] = test system: PPARg:RXRa 270nM:90nM, anti-RXR (NR concentration 270 nM, RXRa partner concentration 90 nM)
# Procedure, shortened: as §1
# [9] = test system: PPARg:RXRa 30nM:10nM, anti-RXR (NR concentration 30 nM, RXRa partner concentration 10 nM)
# Procedure, shortened: as §1
# [10] = test system: PPARg:RXRa 90nM:30nM, anti-RXR (NR concentration 90 nM, RXRa partner concentration 30 nM)
# Procedure, shortened: as §1
# [11] = test system: PPARg:RXRa DBDmut IVT, anti-RXR (DBD mutation: RXRa K156A/R161A, NR concentration 270 nM, RXRa partner concentration 90 nM)
# Procedure, shortened: as §1
# [12] = test system: PPARg:RXRa IVT, anti-PPARg (NR concentration 270 nM, RXRa partner concentration 90 nM)
# Procedure, shortened: as §1
# [13] = test system: PPARg DBDmut:RXRa IVT, anti-PPARg (DBD mutation: PPARg1 K132A/R137A, NR concentration 270 nM, RXRa partner concentration 90 nM)
# Procedure, shortened: as §1
# [14] = test system: PPARg DBDmut IVT, anti-PPARg (DBD mutation: PPARg1 K132A/R137A, NR concentration 270 nM)
# Procedure, shortened: as §1
# [15] = test system: PPARg homodimer (NR concentration 180 nM)
# Procedure, shortened: as §1
# [16] = test system: PXR:RXRa (NR concentration 270 nM, RXRa partner concentration 90 nM)
# Procedure, shortened: as §1
# [17] = test system: PXR homodimer (NR concentration 270 nM)
# Procedure, shortened: as §1
# [18] = test system: RARa:RXR (NR concentration 270 nM, RXRa partner concentration 90 nM)
# Procedure, shortened: as §1
# [19] = test system: RARa homodimer (NR concentration 270 nM)
# Procedure, shortened: as §1
# [20] = test system: RARb:RXRa (NR concentration 270 nM, RXRa partner concentration 90 nM)
# Procedure, shortened: as §1
Sequence,PBM binding z-score [1],PBM binding z-score [2],PBM binding z-score [3],PBM binding z-score [4],PBM binding z-score [5],PBM binding z-score [6],PBM binding z-score [7],PBM binding z-score [8],PBM binding z-score [9],PBM binding z-score [10],PBM binding z-score [11],PBM binding z-score [12],PBM binding z-score [13],PBM binding z-score [14],PBM binding z-score [15],PBM binding z-score [16],PBM binding z-score [17],PBM binding z-score [18],PBM binding z-score [19],PBM binding z-score [20]
TCGAGTAGGTTACCAATGGCGCATTCAGCTTTCT,0.273,0.571,-0.489,0.382,-0.736,0.977,0.185,1.23,1.11,1.17,3.69,2.51,0.479,-0.462,-0.236,0.00763,-0.811,0.064,-0.676,0.628
GGAACGAGGGCATTCGAGATGATAGCATGGCGAT,0.866,0.444,-0.191,-0.035,-0.591,1.38,1.36,0.68,0.253,0.521,2.56,2.34,-0.145,-0.476,-0.199,0.623,0.0214,0.232,-0.236,1.72
TTAGACAGGTGAAGGTAACTCAGGTACGCAGTCG,0.437,1.75,-0.26,0.818,-0.0711,1.07,0.825,1.33,1.9,1.54,1.15,1.49,1.36,0.841,0.811,0.344,-0.00345,0.387,0.607,0.951
TCATCTAGGTAATACAGGTGAAAGTCGGCATCTA,0.88,0.831,0.409,0.796,0.445,2.05,1.29,2.5,3.85,3.22,4.07,4.08,1.3,1.36,0.913,0.275,0.512,0.694,1.29,0.575
CCTCGGAGGACAGAAGGTCAGAGCGGTCCGCTTT,1.42,1.8,0.0694,0.843,-0.863,1.78,-0.185,0.642,-0.618,0.0661,0.0292,-0.0958,-1.49,-1.9,1.2,1.91,-0.289,1.91,0.122,3.18
CAAACTATGTCAAGAGGTCAAAGTCCGCTTCCCG,5.04,5.63,5.89,4.97,2.01,5.33,5.62,6.27,4.55,6,4.61,4.88,1.22,0.601,4.01,5.64,2.84,6.21,2.09,4.3
CTACCAAGGTGAACAAGGTCGTTGTTTACTATTC,1.24,1.22,-0.0325,1.85,-0.465,2.46,0.787,1.29,-0.0619,0.702,2.55,2.57,0.468,0.107,0.724,2.78,1.16,2.27,-0.486,2
ACAGACAGGCGATGAAGGTAACTCAGGCTATCAT,-0.05,-0.309,-0.155,-0.384,-0.145,-0.503,0.721,-0.326,0.0512,-0.438,-0.645,-0.444,-0.214,0.247,0.743,-0.467,0.0486,-0.431,-0.0743,-0.249
CATACAGGGTCAGCTAGGCCATAGTAGGGACGGC,4.59,3.07,-0.118,2.31,0.267,4.32,3.69,2.95,1.21,1.9,0.879,2.3,0.763,0.466,1.7,2.69,0.334,3.47,0.85,4.01
ATCGAAAGGTGGAGGTGAGTATAGAGAAAGGGAA,0.433,0.583,-0.00361,0.504,0.617,0.622,0.263,0.302,0.265,0.243,-0.413,0.772,-0.138,-0.168,0.613,0.147,0.659,0.0317,1.06,1.28
TCTAGTTGGTCAAATGTCACACACTCGAAATGCG,0.894,0.965,0.736,1.29,0.913,2.93,5.26,6.74,5.88,7.55,2.7,3.59,1.9,2.34,2.58,1.09,0.666,1.67,1.52,1.89
CCAGCTAGGTCAATGGTCAGCTAAAGCAGCTCGC,2.92,2.06,-0.24,1.27,-0.685,3.2,5.08,5.75,3.27,5.34,4.9,4.47,-0.141,-0.0695,1.28,0.737,-0.176,1.49,-0.163,3.73
ATCGAAAGGTTGAGGTGAGTATAGAGAAAGGGAA,0.898,0.95,-0.00942,0.744,0.158,1.86,0.625,0.616,0.531,0.337,-0.0233,1.04,1.15,1.07,0.793,0.751,0.241,1.37,0.673,1.79
TAGCCTAGGTCGTGGGCCAGTATACCACGCGAAC,0.0973,0.0379,-0.669,0.0173,-0.88,0.972,0.333,0.511,-0.615,-0.0658,-0.693,0.595,-0.359,-1.24,-0.437,-0.344,-0.949,0.14,-0.754,1.19
TCTTGGAGATCAATAGAGGTTAAGAAAGTGCGCT,1.28,3.82,0.422,2.09,-0.451,1.94,-0.159,1.27,2.09,1.59,0.87,0.273,0.0631,-0.22,0.19,3.33,-0.00174,1.94,0.245,0.9
CATACAGGGTCAGCTAGGCCAGAATAGGGACGGC,4.83,3.22,-0.0324,2.38,-0.0852,4.55,3.66,3.09,0.879,2,0.915,2.41,0.965,0.203,0.999,2.22,0.0161,2.91,0.818,4.16
CCGAGCAGGCCAGGGTCACTCAAGCATTTCGCTT,2.23,1.75,-0.467,2.16,-1.08,2.97,0.393,1.19,-0.201,0.482,-0.216,0.461,-1.99,-1.55,1.51,2.78,-0.479,3.47,-0.256,2.65
CCTAGTTGGTCAAGGTCACACAGGCTATAGGTAC,4.41,4.07,1.88,3.56,0.583,4.31,3.32,3.88,1.62,2.62,2.08,3.64,0.89,0.538,3.81,4.67,3.92,4.96,2.03,4.34
